Experimental data from PubChem BioAssay AID504339 (National Center for Advancing Translational Sciences (NCATS), 2011).
In all, about 390,000 compounds went through this assay and about 17,000 (4.4%) were called active. Roughly 8% stayed inconclusive and do not appear here. Calls come from the whole dose curve; as a rule, active = well fitted inhibition curve with a large enough effect; inconclusive = small, poorly fitted or top-dose-only effect; inactive = no such curve, though single readings can be large or run the other way. The list comes from a sample in which actives are over-represented; it also holds similar structures and randomly drawn compounds.

target: Lysine-specific demethylase 4A (Homo sapiens) (UniProt O75164); test: qHTS Assay for Inhibitors of JMJD2A-Tudor Domain; conditions: AlphaScreen JMJD2A-Tudor / H3K4me3 peptide binding; series mostly up to 114 µM; activity change, negative = inhibition: at the top concentration; note: nearly all actives have a fitted effect of over 50% in size
Sequence (O75164 whole entry, looked up, the tested form may be a part): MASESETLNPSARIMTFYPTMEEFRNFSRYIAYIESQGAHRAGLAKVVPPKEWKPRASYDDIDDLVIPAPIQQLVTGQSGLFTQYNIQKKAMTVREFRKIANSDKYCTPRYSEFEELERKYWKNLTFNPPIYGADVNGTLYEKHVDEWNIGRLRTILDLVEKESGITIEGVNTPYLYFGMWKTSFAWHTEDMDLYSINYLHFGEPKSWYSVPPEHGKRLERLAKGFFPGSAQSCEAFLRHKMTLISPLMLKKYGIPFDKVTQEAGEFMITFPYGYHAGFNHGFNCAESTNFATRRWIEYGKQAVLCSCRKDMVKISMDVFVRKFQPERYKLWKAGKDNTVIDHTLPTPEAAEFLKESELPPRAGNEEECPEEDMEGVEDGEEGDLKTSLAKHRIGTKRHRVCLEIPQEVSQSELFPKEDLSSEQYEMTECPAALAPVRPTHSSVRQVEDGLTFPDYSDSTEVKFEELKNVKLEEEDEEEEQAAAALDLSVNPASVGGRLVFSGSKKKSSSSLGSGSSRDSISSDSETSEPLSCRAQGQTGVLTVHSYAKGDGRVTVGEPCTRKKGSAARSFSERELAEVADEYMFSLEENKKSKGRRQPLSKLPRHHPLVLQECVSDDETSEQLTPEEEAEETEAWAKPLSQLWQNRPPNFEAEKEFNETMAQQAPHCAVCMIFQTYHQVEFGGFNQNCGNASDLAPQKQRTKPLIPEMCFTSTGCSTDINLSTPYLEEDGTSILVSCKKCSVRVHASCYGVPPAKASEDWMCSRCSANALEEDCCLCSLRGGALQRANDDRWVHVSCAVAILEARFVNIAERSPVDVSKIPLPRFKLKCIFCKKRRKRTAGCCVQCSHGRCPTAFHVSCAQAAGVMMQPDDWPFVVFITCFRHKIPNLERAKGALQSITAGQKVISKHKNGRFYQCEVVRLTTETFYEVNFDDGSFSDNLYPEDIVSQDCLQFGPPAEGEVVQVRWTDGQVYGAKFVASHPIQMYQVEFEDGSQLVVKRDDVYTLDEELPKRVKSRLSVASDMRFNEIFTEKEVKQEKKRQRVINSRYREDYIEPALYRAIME
% is set by controls: 0 for no effect and ±100 for the full control effect; potency is the fitted concentration of half-maximal effect.

| Structure (SMILES) | activity change, negative = inhibition | Potency |
| --- | --- | --- |
| CCCCOCCCNC(=O)c1ccccc1OCC | -7.56% (inactive) |  |
| CCc1ccccc1NC(=O)N1CCC2(CC1)Oc1ccccc1C(=O)N2Cc1ccccc1F | -9.82% (inactive) |  |
| Cc1cccc2c1-c1sc(C(=O)Nc3ccc(F)cc3F)cc1CO2 | 39.6% (inactive) |  |
| CCn1c2ccccc2c2cc(NC(=O)CNC)ccc21 |  | 1 µM (active) |
| COC(=O)c1ccc(COc2ccc(/C=C/C(=O)c3ccc(OC)c(CSCC(=O)O)c3)cc2OC)cc1 |  | 50.1 µM (active) |
| COc1ccc(-c2cc3ncccc3cn2)cc1 | -16.9% (inactive) |  |
| O=C1COc2c1ccc(O)c2O |  | 5.62 µM (active) |
| C=CCc1ccccc1OCC(O)CN1CCN(CCO)CC1 (stereo unspecified) | -2.49% (inactive) |  |
| C#CCOCCOCCOCCNc1nc(N2CCN(C(=O)CCCCCCCCCCNC(=O)[C@H](CCCCN)n3cc(C)nn3)CC2)nc(N2CCN(C(=O)CCCCCCCCCCNC(=O)[C@H](CO)n3cc(CCCSC)nn3)CC2)n1 |  | 56.2 µM (active) |
| CCOc1ccc(CNC(=O)c2cc(-c3ccc(Cl)s3)nc3ccccc23)cc1 | -6.83% (inactive) |  |
| O=C(O)/C(=C/c1cccnc1)NC(=O)c1ccccc1 | -6.62% (inactive) |  |
| COc1ccc(N2CCN(C3=NS(=O)(=O)C(c4cccc(Br)c4)=C3C)CC2)cc1 | -12.9% (inactive) |  |
| Brc1ccccc1C1Nc2cccc3cccc(c23)N1 |  | 50.1 µM (active) |
| CCOc1ccc(N2CC(C(=O)NCc3ccccn3)CC2=O)cc1 (stereo unspecified) | -5.52% (inactive) |  |
| COc1cc2[nH]c(=O)n(Cc3ccc(C(=O)NCc4ccc(C)cc4)cc3)c(=O)c2cc1OC | -8.53% (inactive) |  |
| Cc1c(NC(=O)c2cc(=O)c3ccccc3o2)c(=O)n(-c2ccccc2)n1C | 3.47% (inactive) |  |
| CC(=O)c1ccc(N2CCN(C(=O)CCc3ccccc3)CC2)cc1 | -19.3% (inactive) |  |
| CCC(C(=O)Nc1cccc(Cl)c1C)n1nc(-c2ccc(C)cc2)ccc1=O (stereo unspecified) | 1.57% (inactive) |  |
| O=C(O)CSc1nnc(-c2ccc3c(c2)OCO3)n1-c1ccccc1 | -4.9% (inactive) |  |
| CCS(=O)(=O)N1CCC(n2c(C)nc3cccnc32)CC1 | -7.47% (inactive) |  |
| COc1ccc(-c2onc(C)c2C)cc1S(=O)(=O)NCc1cccs1 | -8.44% (inactive) |  |
| COc1cccc(CNCc2c(C(=O)O)n(Cc3ccc(C)cc3)c3cc(C)ccc23)c1OC | -27.8% (inactive) |  |
| O=C(NCC12CC3CC(CC(C3)C1)C2)c1cc2nc(-c3ccccc3)cc(C(F)(F)F)n2n1 | 17.5% (inactive) |  |
| CC1CCCCC1NC(=O)CSc1nnc(-c2ccncc2)n1CCCN(C)C (stereo unspecified) |  | 3.55 µM (active) |
| Cc1ccc(S(=O)(=O)N2CCOCC2)cc1C(=O)Nc1ccccc1N1CCCC1 | -24.7% (inactive) |  |
| CNC(=O)CN1C(=O)c2cccnc2Sc2ccccc21 | -12.7% (inactive) |  |

| Structure (SMILES) | activity change, negative = inhibition | Potency |
| --- | --- | --- |
| COc1ccc(NC(=O)CCCc2nnc3n(CCC(C)C)c(=O)c4sccc4n23)c(OC)c1 | -32.6% (inactive) |  |
| N#Cc1nc(COc2ccc(-c3ccccc3)cc2)oc1NCc1cccnc1 |  | 44.7 µM (active) |
| CCOc1ccccc1NC(=O)Cn1c(=O)n(Cc2ccccc2)c(=O)c2c(C)c(C(=O)N(C)C)sc21 | -12.3% (inactive) |  |
| O=C(CSc1nnc(COc2ccc(Cl)cc2)n1Cc1ccco1)N1CCNC1=O | -15.4% (inactive) |  |
| O=C(Nc1nnc(S(=O)(=O)N2CCCCCC2)s1)c1cccc(Br)c1 | -17.2% (inactive) |  |
| COC(=O)c1c(NC(=O)c2c(Cl)cnn2C)sc(C)c1C | -1.31% (inactive) |  |
| CCN(CC)CCNC(=O)Cn1cnc2sc(C)c(S(=O)(=O)N3CCOCC3)c2c1=O | -3.57% (inactive) |  |
| CCCN1CCN(CCCNC(=O)c2ccc3nc(Cc4ccccc4)oc3c2)CC1 | -25.9% (inactive) |  |
| Cc1cc(C)cc(NC(=O)Cc2csc(C)n2)c1 | -19.5% (inactive) |  |
| c1ccc2c(CCN3CCNC[C@H]3Cc3cccc4ccccc34)cccc2c1 |  | 56.2 µM (active) |
| Cc1ccc(Nc2ccc3cc(S(=O)(=O)N4CCCCC4)ccc3n2)cc1F | 48.7% (inactive) |  |
| CC1(C)CC(N2CCN(C(c3ccccc3)c3ccccc3)CC2)=CC(=[N+]2CCCCC2)C1 |  | 25.1 µM (active) |
| CC(C)C1N=C2c3ccccc3N=C(SCC(=O)c3ccc(O)c(O)c3)N2C1=O (stereo unspecified) |  | 3.16 µM (active) |
| N#Cc1ccccc1CN1C(=O)S/C(=C/c2cccn2-c2cccc(C(=O)O)c2)C1=O |  | 56.2 µM (active) |
| CCCNC(=O)c1ccc2c(c1)ncn2-c1ccc(C)cc1C | -20.8% (inactive) |  |
| O=C(Nc1ccccc1)N1CCC(C(=O)N2CCN(Cc3ccccc3)CC2)CC1 | -11.3% (inactive) |  |
| Cc1cc(NC(=O)COc2ccccc2C#N)no1 | -12.1% (inactive) |  |
| CC1CC(C)CN(C/C=C/c2ccccc2[N+](=O)[O-])C1 (stereo unspecified) | -24.5% (inactive) |  |
| COc1ccc(NC(=O)CN(C)C(=O)c2n[nH]c3ccccc23)cc1 | -9.29% (inactive) |  |
| Cc1ccccc1C(=O)Nc1nnc(S(=O)(=O)N(C)c2ccc(Cl)cc2)s1 | 2.96% (inactive) |  |
| CC(=O)Nc1ccc(NC(=O)CCCc2nc(-c3ccc(C(C)(C)C)cc3)no2)cc1 | -15.6% (inactive) |  |
| Cc1ccc(NC(=O)Nc2sc3nc4n(c(=O)c3c2C)CCC(C)CC4)c(Cl)c1 (stereo unspecified) | -6.18% (inactive) |  |
| O=C(Nc1cc(C(F)(F)F)ccc1Cl)c1cc2nc(-c3ccc4c(c3)OCO4)cc(C(F)(F)F)n2n1 | 0% (inactive) |  |
| COc1ccc(N2CCN(Cc3nnc(-c4ccccc4)o3)CC2)cc1 | -22.4% (inactive) |  |
| CC(=O)Nc1ccc(NC(=O)COc2ccc(S(=O)(=O)NC(C)c3ccccc3)cc2)cc1 (stereo unspecified) | -12.4% (inactive) |  |
| COc1ccc(OC)c(-n2nnc(-c3nc(-c4cc(OC)c(OC)c(OC)c4)no3)c2C)c1 | -14% (inactive) |  |

| Structure (SMILES) | activity change, negative = inhibition | Potency |
| --- | --- | --- |
| Cc1ccc(-n2c(=O)c3cccnc3n2CC(=O)NCc2ccc(F)cc2)cc1C | 3.75% (inactive) |  |
| CCOCCCn1c(SCC(=O)Nc2ccc(CC)cc2)nc2ccccc2c1=O | 9.33% (inactive) |  |
| COc1cc(C(=O)N2CCN(C(=O)COc3cccc(C)c3)CC2)cc(OC)c1OC | -13.1% (inactive) |  |
| COc1ccc(N2CCN(C(=O)CN3C(=O)COc4ccccc43)CC2)cc1 | -15% (inactive) |  |
| CCc1cccc(CC)c1NC(=O)Cn1c(=O)c(-c2cc(C)ccc2NC(C)=O)nc2ccccc21 | -16.2% (inactive) |  |
| CN(C)CCOc1cccc(Br)c1 |  | 3.55 µM (active) |
| COc1ccc(C2C(=O)N(C3CCCCC3)CC(=O)N2Cc2ccccc2Cl)cc1OC (stereo unspecified) | -23.9% (inactive) |  |
| CCOc1ccc(CCNC(=O)Cn2nc(CC)n3c(cc4sc(CC)cc43)c2=O)cc1OCC | -15.6% (inactive) |  |
| O=C(NC1CC(=O)N(c2ccc(F)cc2)C1)C1CCCCC1 (stereo unspecified) | -5.84% (inactive) |  |
| Cc1cccc(C(=O)Nc2ccc(S(=O)(=O)N3CCCCC3c3cccnc3)cc2)c1 (stereo unspecified) | -14.2% (inactive) |  |
| CCCCN1C(=O)C(C)=C(C)C1OCCc1ccc(OC)c(OC)c1 (stereo unspecified) | -2.62% (inactive) |  |
| COc1ccc(-c2nc(SCC(=O)N3CCOCC3)n[nH]2)cc1 | -4.35% (inactive) |  |
| O=C(CSc1nnc(CNC(=O)c2ccccc2)n1-c1ccc(F)cc1)Nc1ccccc1F | -0.673% (inactive) |  |
| C=CCc1cc(C)ccc1OCCCn1ccnc1 |  | 20 µM (active) |
| CCc1cccc(-n2nnc(-c3nsc(NC(=O)c4ccc(C)cc4)n3)c2C)c1 | -18.2% (inactive) |  |
| COC(CCN(C)C)(c1ccccc1)c1ccccc1 | -9.55% (inactive) |  |
| CCCCCCC1(C)NC(c2ccc3c(c2)OCO3)=CC(c2ccccc2O)N1 (stereo unspecified) | -14.6% [at 57.1 µM] (inactive) |  |
| Cc1c(Cl)cccc1NC(=O)N1CCN(C(=O)c2nsc3ccccc23)CC1 | -0.649% (inactive) |  |
| CCc1cc(-c2n[nH]c(=S)n2CC(C)C)cs1 |  | 28.2 µM (active) |
| COc1cc(NC(=O)Cn2c(=O)n(Cc3ccco3)c(=O)c3oc4ccccc4c32)cc(OC)c1 | -12.1% (inactive) |  |
| CCOc1c(Br)cc(/C=C2\C(=O)N(CCC#N)N=C2C)cc1OC | -2.14% (inactive) |  |
| Cc1ccc(Cl)cc1N(C)C(=O)C1CCCN(c2ncnc3onc(-c4ccc(F)cc4)c23)C1 (stereo unspecified) | -19.4% (inactive) |  |
| Cn1nnc2c(N3CCN(c4ccccc4)CC3)ncnc21 | -9.42% (inactive) |  |
| Cc1ccsc1CN(C(=O)c1oc2ccc(Br)cc2c1C)C1CCS(=O)(=O)C1 (stereo unspecified) | -14.9% (inactive) |  |
| O=C(Nc1ccccc1F)C(c1ccccc1)N1Cc2ccccc2C1=O (stereo unspecified) | -11.9% (inactive) |  |
| COc1ccc(SCc2cc(=O)c3ccc(C)c(C)c3[nH]2)cc1 | -22.7% (inactive) |  |

| Structure (SMILES) | activity change, negative = inhibition | Potency |
| --- | --- | --- |
| Cc1cccc(NC(=O)C2CCN(S(=O)(=O)c3c(C)noc3/C=C/c3ccco3)CC2)c1 | -27.3% (inactive) |  |
| COc1cc2nc(SCC(=O)Nc3ccccc3F)n3nc(-c4ccccc4)nc3c2cc1OC | -20.3% (inactive) |  |
| COc1ccc(C(=O)NNC(=O)c2cc(C)[nH]n2)cc1 | -4.35% (inactive) |  |
| COc1ccc(CCN2C(=O)c3oc4cc(C)cc(C)c4c(=O)c3C2c2ccccc2F)cc1OC (stereo unspecified) | -10.7% (inactive) |  |
| CCOC(=O)C1CCCCN1Cc1ccc(OC)c(OC)c1OC (stereo unspecified) |  | 2.24 µM (active) |
| COc1ccc(OC)c(CNC(=O)c2c3c(nc4ccccc24)C(=O)N(C2CCCCC2)C3)c1 | -18% (inactive) |  |
| Cc1ccc(S(=O)(=O)NCCCn2ccnc2)cc1C(=O)NC(C)C | -4.42% (inactive) |  |
| S=c1c2[nH]cnc2ncn1CCSc1ncnc2nc[nH]c12 |  | 12.6 µM (active) |
| COc1ccc(C(=O)COC(=O)c2ccc3ccccc3n2)cc1 | 0.744% (inactive) |  |
| Cc1ccc2ncc(C(=O)Nc3ccc(OC(F)(F)F)cc3)c(=O)n2c1 | -2.55% (inactive) |  |
| Brc1ccc(OCCn2ccnc2)cc1 | -22.5% (inactive) |  |
| Cc1cccc(OCC(=O)N(Cc2ccc(C(C)C)cc2)Cc2ccco2)c1C | 14.5% (inactive) |  |
| CCOc1ccccc1/C=N/NC(=O)CNC(=O)COc1ccccc1 | -34.1% (inactive) |  |
| COCCCNC(=O)c1ccc(CNS(=O)(=O)c2ccc(NC(C)=O)cc2)cc1 |  | 50.1 µM (active) |
| COc1cc(OC)cc(C(=O)Nc2c(C(=O)Nc3ccc(F)cc3)oc3ccccc23)c1 | -2.65% (inactive) |  |
| Oc1ccc(-c2nc3ccc(Cl)cn3c2Nc2ccc3c(c2)OCO3)cc1 | -22% (inactive) |  |
| N#Cc1c(-c2ccc(Cl)cc2)c2c([nH]c1=S)CCCC2 | -20.6% (inactive) |  |
| Cc1ccc(NC(=O)C2CCN(S(=O)(=O)c3cc(-c4noc(C)n4)ccc3C)CC2)c(C)c1 | -6.67% (inactive) |  |
| Cc1cc(-c2ccccc2)n2nc(-c3ccccc3)cc2n1 | 260% (inactive) |  |
| CCN(CC)c1ccc(/C=N/NC(=O)c2cnccn2)c(O)c1 | -20.4% (inactive) |  |
| Cc1cc(-c2n[nH]c(=S)n2/N=C/C(Br)=C/c2ccccc2)n[nH]1 |  | 56.2 µM (active) |
| Cc1ccc(-c2nc(=N)sn2Cc2ccccc2)cc1 |  | 4.47 µM (active) |
| Cc1ccc(-c2nn(-c3ccccc3)cc2/C=C2\SC(=S)N(CCCCCC(=O)O)C2=O)o1 |  | 14.1 µM (active) |
